Only a selection was taken, and hits are over-represented in it overall.
ID4 SMM: ID4 (human) binding | P47928 | small molecule microarray, Flag-ID4 binding, fluorescence F/B | calls only | 1.2% of 31,000 active | AID 624137; call rule not given here;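 also: a binder raises fluorescence above local background on the spot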
Target sequence (P47928 whole entry, looked up): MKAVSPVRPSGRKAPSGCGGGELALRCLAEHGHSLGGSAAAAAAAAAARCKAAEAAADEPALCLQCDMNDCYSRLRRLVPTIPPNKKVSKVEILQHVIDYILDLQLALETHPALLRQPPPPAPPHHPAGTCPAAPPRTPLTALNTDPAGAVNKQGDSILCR
Calls only; 0 = inactive; + = active, no number.

SMILES	ID4 SMM
CC/C=C\C/C=C\C/C=C\CCCCCCCCCCCC(=O)O	0
C[C@@H]1CN([C@@H](C)CO)C(=O)c2cc(C3=CCCC3)cnc2O[C@H]1CN(C)C	0
CCC(=O)Nc1ccc2c(c1)C(=O)N(C)C[C@@H](OC)[C@H](C)CN(CCc1ccccc1)[C@H](C)CO2	0
COc1cc(OC)cc(-c2nnc(SCC(=O)Nc3ccccc3)o2)c1	0
C/C=C1\C(O[C@@H]2O[C@H](CO[C@@H]3O[C@H](CO)[C@@H](O)[C@H](O)[C@H]3O)[C@@H](O)[C@H](O)[C@H]2O)OC=C(C(=O)OC)C1CC(=O)OCCc1ccc(O)cc1 (stereo partly specified)	0
C[C@H]1CN([C@@H](C)CO)C(=O)c2cccc(NC(=O)Nc3cccc4ccccc34)c2O[C@H]1CN(C)C(=O)Nc1ccc(C(F)(F)F)cc1	0
O=S(=O)(Nc1ncccn1)c1ccc(NC(=S)Nc2ccc3c(c2)OCCO3)cc1	0
COC(=O)c1cccc(-n2c(CCC(=O)O)ccc2-c2ccc(C)cc2)c1	0
O=C(Nc1sc2c(c1C(=O)NCc1cccnc1)CCCC2)c1cccs1	0
COC(=O)c1c(NC(=S)Nc2ccc(CC(=O)O)cc2)sc(C)c1C	+
O=S1(=O)c2cccc3cccc(c23)N1CCCN1CCN(c2ccc(F)cc2)CC1	0
COc1ccc(S(=O)(=O)N[C@@H]2CCCN(Cc3cccc(OCCO)c3)C2)cc1	0
COC(=O)c1c(NC(=O)CSc2nnc3ccccn23)sc(C)c1C	+
Cc1ccc(NC(=O)CSc2nc3sc4c(c3c(=O)n2-c2ccccc2)CCCC4)c(C)c1	0
Cc1ccccc1NC(=O)CSc1ncnc2scc(-c3ccc(Cl)cc3)c12	0
Cc1cccc(-c2noc(CN(C(C)C)S(=O)(=O)c3ccc([N+](=O)[O-])cc3)n2)c1	0
CCN1C(=O)c2cccc3c(S(=O)(=O)N4CCCC4C(=O)O)ccc1c23 (stereo unspecified)	+
C[C@@H]1CN([C@H](C)CO)C(=O)c2cc(-c3ccc(C#N)cc3)cnc2O[C@H]1CN(C)Cc1ccncc1	+
C[C@@H]1CN([C@H](C)CO)C(=O)c2cc(NS(C)(=O)=O)ccc2O[C@H]1CN(C)Cc1ccccc1	0
O=S(=O)(NCC(O)Cn1c2ccc(Cl)cc2c2cc(Cl)ccc21)c1ccccc1 (stereo unspecified)	0
COC(=O)c1c(NC(=S)Nc2cccc(NC(C)=O)c2)sc(C(=O)N(C)C)c1C	0
c1ccc2c(c1)[nH]c1nc(SCCN3CCCCC3)nnc12	0
Cc1ccc(S(=O)(=O)NC2(C(F)(F)F)C(=O)N(Cc3ccco3)C3=C2C(=O)CC(C)(C)C3)cc1 (stereo unspecified)	0
O=C(C[C@@H]1CC[C@@H](NS(=O)(=O)c2ccccc2)[C@@H](CO)O1)NCCN1CCCCC1	+
COc1ccc(NC=O)c(CS(=O)(=O)c2ccc(C)cc2)n1	0
SMILES	ID4 SMM
CC(=O)N(C)C[C@H]1Oc2ncc(-c3ccc(F)cc3)cc2C(=O)N([C@@H](C)CO)C[C@@H]1C	0
Cc1cc(C)c(S(=O)(=O)NCC(=O)Nc2ccc(C(C)C)cc2)c(C)c1	0
COc1ccccc1CN=c1c([N+](=O)[O-])nn(-c2ccccc2)n1O	0
Cc1scc(C(=O)Nc2cccc(Cn3cccn3)c2)c1-c1ccccc1	+
C(=C\c1ccccc1)/C=N/N1CCN(Cc2cccc3ccccc23)CC1	0
O=C(NCCN1CCOCC1)[C@]1(CCS(=O)(=O)c2ccccc2)N=C(c2ccc(OCCCO)cc2)O[C@@H]1c1ccccc1	0
CCOC(=O)c1c(NC(=S)N(C)Cc2c(C)nn(C)c2C)sc2c1CCCCCC2	+
Cc1cc(C)n2nc(NCc3cccc([N+](=O)[O-])c3)nc2n1	0
C[C@@H]1CN([C@@H](C)CO)C(=O)c2cc(NC(=O)Cc3cn(C)c4ccccc34)ccc2O[C@@H]1CN(C)C(=O)Nc1ccccc1	0
CC(=O)O[C@H]1CC[C@@]2(C)C(C[C@@H](OC(C)=O)[C@@]3(C)C4=CC(=O)O[C@@H](c5ccoc5)[C@]4(C)CCC23)C1(C)C (stereo partly specified)	0
Cc1nnc(SCC(=O)Nc2cc(Cl)ccc2Cl)s1	0

Source: PubChem (Broad Institute)
